Compound activity (PubChem BioAssay)
An excerpt weighted towards active compounds, which were near 3.5% of everything screened.
GPR151 activ: activates the human receptor GPR151. AID 1508602. PathHunter beta-arrestin GPR151 cells, luminescence. 650,000 tested, 1% active. activation, % at 11.2 µM; in the data active = activation above about 4.9%
TEAD-YAP inh: TEAD-YAP interaction inhibition | inhibition, % at 9.12 µM | AID 1259422 | HEK-TIYL cells, TEAD-Gal4/YAP UAS-luciferase luminescence | 640,000 tested, 1.4% active; in the data active = inhibition above about 32%
FBW7 activator: human FBW7 E3 ligase activation, primary screen; AID 1259310; normalized activity (activation), % at 26.1 µM; 650,000 tested, 0.13% active; AlphaScreen FBW7–phospho-cyclin E peptide binding, activator screen; Q969H0; in the data active = normalized activity above about 1.9%;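 note: purified mutant Fbw7 with reduced substrate affinity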
MITF inh: blocks human microphthalmia-associated transcription factor; AlphaScreen MITF homodimerization, bead proximity signal; 650,000 tested, 0.91% active; inhibition, % at 2.6 µM; in the data active = inhibition above about 50%
Each line names hits and unclear results; the compound was inactive in the other large screens.

Cc1nn(C)c(C)c1NS(=O)(=O)c1ccc(C(C)(C)C)cc1	TEAD-YAP inh 55.0
CCC(=O)NC(c1ccc(OC)cc1)c1ccc2cccnc2c1O (stereo not given)	TEAD-YAP inh 32, MITF inh 63
O=S1(=O)N=C(CN2CCC(c3nnc(-c4ccc(F)cc4)o3)CC2)Nc2ccccc21	none
CCOc1cc2c(cc1OCC)C1C(C(=O)N(CC)CC)c3ccccc3C(=O)N1CC2 (stereo not given)	TEAD-YAP inh 32
Cc1cccc(NC(=O)CSCCO)c1C	none
COC(=O)CNc1ccc(OC)cc1	none
O=C(NCC1OCCc2ccccc21)c1ccc(Br)cc1 (stereo not given)	none
CC1=C(C(=O)N2CCCC2)C2(CCCCCC2)OC1=O	none
COc1ccccc1CN1CCCCCC1	none
COc1ccc(C2NC(=O)NC(C)=C2C(=O)Nc2ccc(Br)cc2)cc1 (stereo not given)	TEAD-YAP inh 47
CCN(CC)CC(O)CN1CCN(c2ccc(OC)cc2)CC1 (stereo not given)	MITF inh 55
Cc1ccc(Nc2nc(N)c3ccccc3n2)cc1Cl	TEAD-YAP inh 35
O=C(NCCOc1cccnc1)c1ccc(-n2cc(NC(=O)c3ccoc3)cn2)cc1	TEAD-YAP inh 52
Oc1c(C(c2ccccn2)N2CCCC2)cc(Cl)c2cccnc12 (stereo not given)	MITF inh 79
CCOc1ccc(CN2CCN(Cc3cccc(OCC)c3)CC2CCO)cc1 (stereo not given)	none
COc1ccc2c(c1)C(c1cccs1)=NNC(c1ccncc1)=N2	none
Cc1cccc(C)c1NC(=O)CC1SC(=Nc2ccccc2)N(CCO)C1=O (stereo not given)	none
CCCOc1ccc(C(=O)Nc2cc3nn(-c4ccc(OC)cc4)nc3cc2C)cc1	none
COc1ccc(OC)c(/C=C2\SC(=Nc3ccccc3)NC2=O)c1	none
COc1ccc(NC(=O)c2nn(-c3ccccc3OC)c(=O)c3ccccc23)cc1OC	none
Cc1cccc(NC(=O)c2ccc(C(C)(C)C)cc2)n1	TEAD-YAP inh 45
CCOc1ccc(N2C(=O)NC(=O)/C(=C\c3ccc(OC)c(OC)c3)C2=O)cc1	none
COc1ccc(/C=C2/SC(=Nc3cccc(C)c3)NC2=O)c(OC)c1	TEAD-YAP inh 54
C=CCO[C@H]1[C@H](NC(=O)COC)c2ccccc2C12CCN(C(=O)C1=CCCCC1)CC2	none
CCC(C)c1ccccc1NC(=O)CCNC(C)=O (stereo not given)	none
O=C(O)C1CC=CCC1C(=O)Nc1ccc(Cc2ccncc2)cc1 (stereo not given)	none
O=C(c1ccc(-c2nnc(-c3ccccc3)o2)cc1)N1CCCCC1	TEAD-YAP inh 51
Oc1ccc(Cl)cc1C1=Nc2ccccc2N=C(c2cccs2)C1	none
Cc1ccc(NC(=O)CN2C(=S)NC(C)(C)CC2C)cc1 (stereo not given)	none
c1cc(Nc2ccc(N3CCOCC3)cc2)nc(Nc2ccc(N3CCOCC3)cc2)n1	none
CC(=O)Nc1ccc(Nc2nc(NC3CCC(O)CC3)nc3c2ncn3C(C)C)cc1 (stereo not given)	none
CCOC(=O)c1c(C)n(C)c2ccc(OC(=O)NC(=O)c3ccccc3)cc12	none
COc1cccc(/C=N/NC(=O)c2cc(-c3ccc(C)cc3)n[nH]2)c1O	TEAD-YAP inh 79, MITF inh 62
COc1cc(S(=O)(=O)N2CCc3ccccc32)c(OC)cc1Cl	TEAD-YAP inh 45
C=CCOc1c(Br)cc(CNc2ccc(S(N)(=O)=O)cc2)cc1OCC	none
CCOc1cccc(/C=N/NC(=O)c2cccnc2)c1O	MITF inh 70
Nc1cccc(-c2cnc3ccc(NC4CCOCC4)nn23)c1	none
FC(F)(F)c1cccc(CNc2ccnc(Nc3ccc(-n4ccnc4)cc3)n2)c1	TEAD-YAP inh 36
Cn1nc(-c2ccc(OCC(N)=O)cc2)c2ccccc2c1=O	none
CCC(=O)N1CCCC(c2nnc(-c3ccccc3F)s2)C1 (stereo not given)	TEAD-YAP inh 74
O=C(NCc1ccc2c(c1)OCO2)c1cc(COc2ccc3ncccc3c2)on1	TEAD-YAP inh 35
CCCSc1nnc(-c2ccc(OC)cc2)o1	TEAD-YAP inh 45
OC[C@H]1O[C@@H](n2cnc3c(NCc4ccco4)ncnc32)[C@H](O)[C@@H]1O	TEAD-YAP inh 74
CC[n+]1ccc(/C=C/c2ccc(OC)cc2OC)cc1	TEAD-YAP inh 41.9
